Source: PubChem BioAssay (NCI)
The panel holds about 83,000 compounds, 20% with a hit somewhere; the sample as a whole holds those more often.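 Activity criterion: percent growth below 10, measured after cells in 96-well plates were exposed to a single compound concentration for 48 hours.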 The source made the active and inactive calls.

What was measured:
Assay in all cases: NCI-60 one-dose screen, 48 h (100 = growth as untreated, 0 = no growth, -100 = all killed)
Conditions in all cases: 10 µM unless noted
T-47D breast = system: T-47D breast
BT-549 breast = system: BT-549 breast
MDA-MB-435 melanoma = system: MDA-MB-435 melanoma
SW-620 colon = system: SW-620 colon
MCF7 breast = system: MCF7 breast
HCT-116 colon = system: HCT-116 colon
HCC-2998 colon = system: HCC-2998 colon
KM12 colon = system: KM12 colon

Measured: growth

CCCCCCCCC/C(=N\NC(=O)c1ccncc1)c1ccc(O)c(O)c1O
inactive: T-47D breast 33.7% | BT-549 breast 38.8% | MDA-MB-435 melanoma 53% | SW-620 colon 43.1% | MCF7 breast 21.4% | HCT-116 colon 26.7% | HCC-2998 colon 33.3% | KM12 colon 22.4%

COC(=O)C(C(=O)OC)C(Br)C(Br)C(Br)c1ccccc1 (centres undefined)
inactive: BT-549 breast 108% | MDA-MB-435 melanoma 91.2% | SW-620 colon 18.6% | HCT-116 colon 16.5% | HCC-2998 colon 110% | KM12 colon 101%
active: T-47D breast -32.9% | MCF7 breast 8.14%

O=C(Nc1ccccc1)Nc1ccc(Nc2ncnc3sc4c(c23)CCCC4)cc1
inactive: T-47D breast 101% | BT-549 breast 109% | MDA-MB-435 melanoma 112% | SW-620 colon 106% | MCF7 breast 96.2% | HCT-116 colon 115% | HCC-2998 colon 95.4% | KM12 colon 102%

COc1cc2c(cc1OC)C(Cc1cc(OC)c(OC)cc1[N+](=O)[O-])=NCC2
inactive: T-47D breast 78.5% | BT-549 breast 56.6% | MDA-MB-435 melanoma 90.9% | SW-620 colon 82% | MCF7 breast 94% | HCT-116 colon 62.2% | HCC-2998 colon 89.5% | KM12 colon 88%

c1ccc2[nH]c(-c3ccc(OCCCCCOc4ccc(-c5nc6ccccc6[nH]5)cc4)cc3)nc2c1
active: T-47D breast -60.3% | BT-549 breast -13.5% | MDA-MB-435 melanoma 8.59% | SW-620 colon -3.03% | MCF7 breast -39.3% | HCT-116 colon -21.8%
inactive: HCC-2998 colon 14.8% | KM12 colon 23.5%

c1ccc(-c2cn3ccnc3c(-c3ccc4ncn(C5CCCCC5)c4c3)n2)cc1
active: T-47D breast -11.1%
inactive: BT-549 breast 42.9% | MDA-MB-435 melanoma 71.3% | SW-620 colon 90.9% | MCF7 breast 62% | HCT-116 colon 40.5% | HCC-2998 colon 103% | KM12 colon 51%

COc1ccc(C2=C/C(=C\c3ccc(Cl)cc3)C(=O)NN2C(=S)NN)cc1
inactive: T-47D breast 76.6% | BT-549 breast 101% | MDA-MB-435 melanoma 109% | SW-620 colon 99.4% | MCF7 breast 75.3% | HCT-116 colon 94.9% | HCC-2998 colon 109% | KM12 colon 100%

CC[C@H](Nc1ncnc2nc[nH]c12)c1nc2cccc(NCc3ccc(C(=O)NO)nc3)c2c(=O)n1-c1ccccc1
active: T-47D breast 6.8% | HCT-116 colon 9.03%
inactive: BT-549 breast 13.3% | MDA-MB-435 melanoma 25.4% | SW-620 colon 47.2% | MCF7 breast 13.3% | HCC-2998 colon 67.6% | KM12 colon 60.9%

CCCC(=O)Nc1ccccc1C(=O)O
inactive: T-47D breast 117% | BT-549 breast 113% | MDA-MB-435 melanoma 101% | SW-620 colon 105% | MCF7 breast 90.7% | HCT-116 colon 103% | HCC-2998 colon 97.9% | KM12 colon 90.5%

CCOc1ccc2nc3ccc(Cl)cc3nc2c1
inactive: T-47D breast 80.6% | BT-549 breast 90.7% | MDA-MB-435 melanoma 107% | SW-620 colon 91% | MCF7 breast 92.3% | HCT-116 colon 88.1% | HCC-2998 colon 70.5% | KM12 colon 94.5%

COc1ccc(-c2nc(SCC(C)C)nc(Nc3ccccc3)c2C#N)cc1
inactive: T-47D breast 51.3% | BT-549 breast 101% | MDA-MB-435 melanoma 92.8% | SW-620 colon 67.8% | MCF7 breast 75.7% | HCT-116 colon 38.5% | HCC-2998 colon 99.3% | KM12 colon 97.9%

CC(=O)Oc1cc2ccccc2cc1C(C)C
inactive: T-47D breast 101% | BT-549 breast 112% | MDA-MB-435 melanoma 102% | SW-620 colon 99.7% | MCF7 breast 98% | HCT-116 colon 97.1% | HCC-2998 colon 99.2% | KM12 colon 118%

CCCCCCCCCCCCCCCC[n+]1cccc(C#N)c1
inactive: T-47D breast 49.2% | BT-549 breast 90.3% | MDA-MB-435 melanoma 73.3% | SW-620 colon 35.6% | MCF7 breast 38.5% | HCT-116 colon 24% | HCC-2998 colon 65.2% | KM12 colon 44.4%

COC1NC(Cl)=C(C#N)C(C#N)(C#N)C1(C)C (centres undefined)
inactive: T-47D breast 112% | BT-549 breast 97% | MDA-MB-435 melanoma 124% | SW-620 colon 95.9% | MCF7 breast 124% | HCT-116 colon 108% | HCC-2998 colon 113% | KM12 colon 111%

CCCCCCCCCCCC(=O)OC(C)C(=O)Nc1ccccc1 (centres undefined)
inactive: T-47D breast 87.9% | BT-549 breast 82% | MDA-MB-435 melanoma 106% | SW-620 colon 95.1% | MCF7 breast 91.7% | HCT-116 colon 96.5% | HCC-2998 colon 103% | KM12 colon 102%

CCOC(=O)c1cc(C(=O)c2ccc(Br)cc2)n2cc(C)cc(C)c12
inactive: T-47D breast 80.3% | BT-549 breast 79% | MDA-MB-435 melanoma 102% | SW-620 colon 103% | MCF7 breast 90% | HCT-116 colon 75.3% | HCC-2998 colon 102% | KM12 colon 98.9%

Cc1c(C(N)=O)sc2c1c(=O)n(Cc1ccccc1)c1nnc(S(C)(=O)=O)n21
inactive: T-47D breast 89.4% | BT-549 breast 78.9% | MDA-MB-435 melanoma 81.7% | SW-620 colon 94.3% | MCF7 breast 73.3% | HCT-116 colon 79.6% | HCC-2998 colon 103% | KM12 colon 109%

COc1ccc2sc(-n3nc4nc5n(c(=O)c4c3N)-c3ccccc3Sc3ccccc3-5)nc2c1
inactive: T-47D breast 29.2% | BT-549 breast 73.2% | MDA-MB-435 melanoma 79.5% | SW-620 colon 95.6% | MCF7 breast 54.2% | HCT-116 colon 65.7% | HCC-2998 colon 93.6% | KM12 colon 81.4%

Br/C(=N\Nc1nn[nH]n1)c1ccccc1
inactive: T-47D breast 101% | BT-549 breast 99% | MDA-MB-435 melanoma 111% | SW-620 colon 102% | MCF7 breast 95.3% | HCT-116 colon 104% | HCC-2998 colon 118% | KM12 colon 114%

O=S(=O)(Cc1cccc2c(CS(=O)(=O)c3ccc(Cl)cc3)cccc12)c1ccc(Cl)cc1
inactive: T-47D breast 100% | BT-549 breast 105% | MDA-MB-435 melanoma 77.7% | SW-620 colon 88.5% | MCF7 breast 85.4% | HCT-116 colon 95.5% | HCC-2998 colon 101% | KM12 colon 88.1%

Nc1nc2c(c3cnccc13)C(c1cccc(Cl)c1)Cc1cnccc1-2 (centres undefined)
inactive: T-47D breast 47.9% | SW-620 colon 24.2% | MCF7 breast 11.1% | HCC-2998 colon 41.7% | KM12 colon 13.7%
active: BT-549 breast -12% | MDA-MB-435 melanoma -22.9% | HCT-116 colon 6.83%

CCCCCCCCCCCCOC(=N)N(C)C
inactive: T-47D breast 89.9% | BT-549 breast 96.7% | MDA-MB-435 melanoma 97.4% | SW-620 colon 98.8% | MCF7 breast 94.1% | HCT-116 colon 87.6% | HCC-2998 colon 101% | KM12 colon 101%

CCCCCCCCCCC1OC(C)CC(C)O1 (centres undefined)
inactive: T-47D breast 88.7% | BT-549 breast 101% | MDA-MB-435 melanoma 107% | SW-620 colon 103% | MCF7 breast 98.6% | HCT-116 colon 97.3% | HCC-2998 colon 101% | KM12 colon 103%

CC(=O)OCC(=O)[C@@]1(O)[C@H](C)C[C@H]2[C@@H]3C=C(C)C4=Cc5c(cnn5-c5ccc(F)cc5)C[C@]4(C)[C@H]3[C@@H](O)C[C@@]21C
inactive: T-47D breast 42.9% | BT-549 breast 54.8% | MDA-MB-435 melanoma 23.3% | MCF7 breast 18.9% | HCT-116 colon 15.7%
active: SW-620 colon -70.3% | HCC-2998 colon -35.3% | KM12 colon -46.7%

O=C1CCNC1
inactive: T-47D breast 107% | BT-549 breast 105% | MDA-MB-435 melanoma 104% | SW-620 colon 103% | MCF7 breast 103% | HCT-116 colon 105% | HCC-2998 colon 118% | KM12 colon 111%

CC([C@H]1CCC2C3CCC4C[C@@H](N)CC[C@]4(C)C3CC[C@@]21C)N(C)C (some centres undefined)
inactive: T-47D breast 55.9% | BT-549 breast 80.1% | SW-620 colon 40.2% | MCF7 breast 48.7% | HCT-116 colon 27.9% | HCC-2998 colon 80.1% | KM12 colon 51.3%
active: MDA-MB-435 melanoma 0%

CC(=N\N=C(N)N)/C(=N/N=C(N)N)c1ccccc1
inactive: T-47D breast 60.8% | BT-549 breast 88% | MDA-MB-435 melanoma 103% | SW-620 colon 86.3% | MCF7 breast 18.9% | HCT-116 colon 80.4% | HCC-2998 colon 73.8% | KM12 colon 70.4%

C=CCNC(=S)NNc1ccc([N+](=O)[O-])cn1
inactive: T-47D breast 113% | BT-549 breast 100% | MDA-MB-435 melanoma 95.7% | SW-620 colon 92% | MCF7 breast 88.4% | HCT-116 colon 97.6% | HCC-2998 colon 96.3% | KM12 colon 99.4%

COc1cc(OC)cc(-c2ccc(-c3ccc(C(=N)N)cc3)s2)c1
active: T-47D breast -53.6% | BT-549 breast -72.4% | MDA-MB-435 melanoma -97.5% | SW-620 colon -73.7% | MCF7 breast -75.2% | HCT-116 colon -93.3% | HCC-2998 colon -76.5% | KM12 colon -84.9%

COc1cc2ncnc(-n3ncc4cc(NC(=O)Nc5ccccc5)ccc43)c2cc1OC
active: T-47D breast -7.28% | MCF7 breast -20.3% | HCT-116 colon 6.38% | KM12 colon 4.62%
inactive: BT-549 breast 24.9% | MDA-MB-435 melanoma 31.6% | SW-620 colon 49.5% | HCC-2998 colon 34.1%

O=C1C(Cl)=C(Nc2ccc(Nc3ccccc3)c(NC3=C(Cl)C(=O)c4ccccc4C3=O)c2)C(=O)c2ccccc21
inactive: T-47D breast 14.9% | BT-549 breast 53.3% | MDA-MB-435 melanoma 113% | SW-620 colon 33.8% | MCF7 breast 73.7% | HCT-116 colon 51.2% | HCC-2998 colon 55.1% | KM12 colon 31.6%

O=CN/N=C/c1ccc(Cl)c([N+](=O)[O-])c1
inactive: T-47D breast 25.3% | BT-549 breast 42.6% | MDA-MB-435 melanoma 18.9% | SW-620 colon 17.6% | HCT-116 colon 16.2% | HCC-2998 colon 27.2%
active: MCF7 breast 6.05% | KM12 colon 7.24%

COc1cc(C(=O)Nc2ccc(N(C)C)cc2)cc(OC)c1OC
active: MDA-MB-435 melanoma 1.26%
inactive: T-47D breast 91.1% | BT-549 breast 96.7% | SW-620 colon 85.9% | MCF7 breast 77.8% | HCT-116 colon 89% | HCC-2998 colon 92.1% | KM12 colon 81%
